Where “and” joins values, the source holds several entries; their conditions need not be identical. Equal entries are not always repeated. Compounds without any hit were thinned out: in the full panel of roughly 79,000, 15% have a hit. A structure can be active in one record and inactive in another. Calls of active or inactive are those of the source. No stated cut-off is given here; in the data, active means growth inhibition above about 70%; inactive means the rest.
Columns and labels:
[1] = NCI Yeast Anticancer Drug Screen. Data for the rad50 strain (AID 155);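 further: 0% = growth of vehicle-only cultures of the same strain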; details: S. cerevisiae rad50 strain growth inhibition, stronger effect = higher value
Method in brief: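 Inhibition values express reduced yeast growth in compound-treated cultures relative to vehicle-treated controls.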

[2] = NCI Yeast Anticancer Drug Screen. Data for the mec2-1 strain (AID 157); details: S. cerevisiae mec2-1 strain, stronger effect = higher value
Method in brief: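 Using mec2-1 yeast: add compound, measure growth, express inhibition versus vehicle-treated cultures.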

[3] = NCI Yeast Anticancer Drug Screen. Data for the sgs1 mgt1 strain (AID 161);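 further: 0% = growth of cultures given vehicle only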; details: S. cerevisiae sgs1 mgt1 strain, stronger effect = higher value
Method in brief: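 Yeast cells carrying a defined DNA-repair defect were exposed to test compounds. Growth inhibition was measured relative to vehicle-treated controls.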

[4] = NCI Yeast Anticancer Drug Screen. Data for the cln2 rad14 strain (AID 165);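 further: 0% = growth equal to vehicle treated cultures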; details: S. cerevisiae cln2 rad14 strain, stronger effect = higher value
Method in brief: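 Yeast strain cln2 rad14, bearing defects in cell cycle control and DNA repair, serves as the test system; values reflect growth inhibition compared with vehicle.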

[5] = NCI Yeast Anticancer Drug Screen. Data for the bub3 strain (AID 167); details: S. cerevisiae bub3 mutant strain, stronger effect = higher value
Method in brief: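 Steps: expose the mutant yeast strain to compound; grow alongside vehicle-treated cultures; measure growth; express inhibition against the vehicle cultures.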

[6] = NCI Yeast Anticancer Drug Screen. Data for the mlh1 rad18 strain (AID 175); details: S. cerevisiae mlh1 rad18 strain growth inhibition, stronger effect = higher value
Method in brief: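 Steps: expose repair-defective yeast to compound; measure growth; express inhibition against vehicle-treated controls.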

[7] = at 5.0 µM (retest, dose inferred, filed as 0.5)
[8] = at 50.0 µM (retest, dose inferred, filed as 5.0)

| SMILES | growth inhibition [1, 7] | growth inhibition [1, 8] | growth inhibition ([1]; at 50.0 µM) | growth inhibition [2, 7] | growth inhibition [2, 8] | growth inhibition ([2]; at 50.0 µM) | growth inhibition [3, 7] | growth inhibition [3, 8] | growth inhibition ([3]; at 50.0 µM) | growth inhibition [4, 7] | growth inhibition [4, 8] | growth inhibition ([4]; at 50.0 µM) | growth inhibition [5, 7] | growth inhibition [5, 8] | growth inhibition ([5]; at 50.0 µM) | growth inhibition [6, 7] | growth inhibition [6, 8] | growth inhibition ([6]; at 50.0 µM) |
| --- | --- | --- | --- | --- | --- | --- | --- | --- | --- | --- | --- | --- | --- | --- | --- | --- | --- | --- |
| Cc1cc(N)c(S)cc1C | 6% (inactive) and -2% (inactive) | 25% (inactive) and 28% (inactive) | 65.1% (inactive) and 25.8% (inactive) | -8% (inactive) and 0% (inactive) | 25% (inactive) and 31% (inactive) | 19.9% (inactive) and 24.2% (inactive) | 1% (inactive) | 44% (inactive) and 37% (inactive) | 21.3% (inactive) and 50.4% (inactive) | -1% (inactive) and -7% (inactive) | 2% (inactive) and 7% (inactive) | -50% (inactive) and 30.4% (inactive) | -2% (inactive) and 1% (inactive) | 59% (inactive) and 47% (inactive) | 42.9% (inactive) and 75.5% (active) | 2% (inactive) and -2% (inactive) | 70% (active) and 40% (inactive) | 59.8% (inactive) and 77% (active) |
| CCC(C)(C)c1cc(O)c(C(C)(C)CC)cc1O | 10% (inactive) | 88% (active) | 0.35% (inactive) and 93.2% (active) | 3% (inactive) | 67% (inactive) | -22.4% (inactive) and 93.3% (active) | -3% (inactive) | 91% (active) | 11.3% (inactive) and 88% (active) | 18% (inactive) | 84% (active) | -15.2% (inactive) and 84.8% (active) | 23% (inactive) | 91% (active) | 20.2% (inactive) and 92.3% (active) | 10% (inactive) | 81% (active) | 9.45% (inactive) and 91.8% (active) |
| COC(=O)C#CC(=O)OC | 14% (inactive) | 96% (active) | 32% (inactive) and -2.9% (inactive) | 14% (inactive) | 99% (active) | 9.8% (inactive) and 77.9% (active) | -15% (inactive) | 84% (active) | 7.05% (inactive) and 45% (inactive) | 21% (inactive) | 96% (active) | 17.9% (inactive) and 9.6% (inactive) | -18% (inactive) | 99% (active) | 0.8% (inactive) and 74% (active) | -2% (inactive) | 98% (active) | 21.8% (inactive) and 49.8% (inactive) |
| O=C1C=CC(=O)N1c1ccc(N=Nc2ccccc2)cc1 | 97% (active) | 99% (active) | 86.2% (active) and 7.45% (inactive) | 99% (active) | 99% (active) | 86.2% (active) and -13.1% (inactive) | 99% (active) | 91% (active) | 89.7% (active) and 21.8% (inactive) | 98% (active) | 92% (active) | 87.2% (active) and 20.6% (inactive) | 99% (active) | 91% (active) | 87% (active) and 5.75% (inactive) | 98% (active) | 99% (active) | 85.5% (active) and 5.9% (inactive) |
| OC(CN1CCCC2CCCCC21)c1cc2ccccc2c2ccccc12 (stereo not given) | 0% (inactive) and -2% (inactive) | 97% (active) and 99% (active) | 98.7% (active) and 98.5% (active) | 20% (inactive) and -4% (inactive) | 80% (active) and 99% (active) | 98.4% (active) | -21% (inactive) and -6% (inactive) | 98% (active) and 99% (active) | 98.9% (active) and 98% (active) | -2% (inactive) | 94% (active) and 99% (active) | 99% (active) and 98.2% (active) | 0% (inactive) and -3% (inactive) | 91% (active) and 99% (active) | 99.2% (active) and 99% (active) | 13% (inactive) and 2% (inactive) | 99% (active) | 99.2% (active) and 99% (active) |
| O=C1OC(CN2CCOCC2)CN1/N=C/c1ccc([N+](=O)[O-])o1 (stereo not given) | 6% (inactive) | 50% (inactive) | 65.8% (inactive) and -2.7% (inactive) | 8% (inactive) | 41% (inactive) | 26.6% (inactive) and 14.2% (inactive) | 18% (inactive) | 80% (active) | 86% (active) and 69.8% (inactive) | 1% (inactive) | 51% (inactive) | 38.3% (inactive) and -8.55% (inactive) | -4% (inactive) | 9% (inactive) | 36.6% (inactive) and 0.1% (inactive) | 13% (inactive) | 76% (active) | 75.7% (active) and 34.3% (inactive) |
| C[Si]1(C)CN(CCN)C[Si](C)(C)O1 | 3% (inactive) | 2% (inactive) | -3.85% (inactive) and 55.5% (inactive) | 1% (inactive) | 9% (inactive) | 4.25% (inactive) and 49.5% (inactive) | 2% (inactive) | 0% (inactive) | -15.4% (inactive) and 76.5% (active) | 2% (inactive) | -3% (inactive) | -20.3% (inactive) and 45% (inactive) | -2% (inactive) | -4% (inactive) | -3.65% (inactive) and 68.4% (inactive) | 0% (inactive) | -2% (inactive) | -1.3% (inactive) and 62.6% (inactive) |
| C=C[C@]1(C)C=C2C(O)CC3C(C)(C)CCC[C@]3(CO)C2CC1 (stereo not given in full) | 8% (inactive) | 99% (active) | 99.2% (active) | 13% (inactive) | 100% (active) | 99.6% (active) | 17% (inactive) | 97% (active) | 99.5% (active) | 13% (inactive) | 99% (active) | 99.3% (active) | 4% (inactive) | 99% (active) | 99.5% (active) | 26% (inactive) | 99% (active) | 99.2% (active) |
| c1ccc(C(c2ccccc2)n2ccnc2)cc1 | -95% (inactive) | -13% (inactive) | 76.2% (active) | -11% (inactive) | 18% (inactive) | 60% (inactive) | -23% (inactive) | 37% (inactive) | 43.5% (inactive) | -27% (inactive) | -21% (inactive) | 66.6% (inactive) | -57% (inactive) | 2% (inactive) | 59.4% (inactive) | -72% (inactive) | 1% (inactive) | 80.7% (active) |
| NC(=O)NC(=O)C(Cc1ccc(Cl)cc1)c1ccccc1 (stereo not given) | -1% (inactive) | 17% (inactive) | -15% (inactive) | -6% (inactive) | 8% (inactive) | -13.2% (inactive) | 1% (inactive) | 7% (inactive) | -5.75% (inactive) | 4% (inactive) | 19% (inactive) | -65.7% (inactive) | 6% (inactive) | 20% (inactive) | -52.6% (inactive) | -13% (inactive) | 5% (inactive) | 2.15% (inactive) |
| O=C(CC1=Nc2nnc(CCCCCCCc3nnc4n3C(=O)C(CC(=O)c3ccc5ccccc5c3)=N4)n2C1=O)c1ccc2ccccc2c1 | 1% (inactive) | 85% (active) | 17.9% (inactive) | 1% (inactive) | 92% (active) | 9.85% (inactive) | -2% (inactive) | 93% (active) | 18.4% (inactive) | 6% (inactive) | 85% (active) | 82.1% (active) | 6% (inactive) | 88% (active) | 1.75% (inactive) | 3% (inactive) | 37% (inactive) | 26.9% (inactive) |
| CC(=O)c1ccc2ccc3ccc(O)cc3c2c1 | 1% (inactive) | 97% (active) | 88.5% (active) | 11% (inactive) | 97% (active) | 80.5% (active) | 2% (inactive) | 96% (active) | 82.2% (active) | -5% (inactive) | 97% (active) | 72.8% (active) | -27% (inactive) | 98% (active) | 90.2% (active) | 6% (inactive) | 97% (active) | 89.2% (active) |
| CN(C)C(=Nc1nc(=[N+](C)C)ss1)N(C)C | -17% (inactive) | -10% (inactive) | 93% (active) | 3% (inactive) | 8% (inactive) | 44.2% (inactive) | 8% (inactive) | -19% (inactive) | 86% (active) | 12% (inactive) | 13% (inactive) | 30.4% (inactive) | 10% (inactive) | 10% (inactive) | 49.4% (inactive) | 15% (inactive) | 13% (inactive) | 81.8% (active) |
| O=C1c2cccc(O)c2C(=O)c2c(O)cccc21 | 67% (inactive) | 73% (active) | 55% (inactive) and 74.8% (active) | 28% (inactive) | 36% (inactive) | 38.1% (inactive) and 42.8% (inactive) | 21% (inactive) | 50% (inactive) | 41.6% (inactive) and 45.6% (inactive) | 18% (inactive) | 25% (inactive) | 44.1% (inactive) and -10.8% (inactive) | 24% (inactive) | 62% (inactive) | 42.6% (inactive) and 39.5% (inactive) | 42% (inactive) | 66% (inactive) | 50.4% (inactive) and 66.1% (inactive) |
| CS(=O)(=O)OC1CC(n2ccc(=O)[nH]c2=O)OC1COC(c1ccccc1)(c1ccccc1)c1ccccc1 (stereo not given) | -14% (inactive) | 95% (active) | 14.9% (inactive) and 97% (active) | -4% (inactive) | 95% (active) | -4.6% (inactive) and 97% (active) | -17% (inactive) | 54% (inactive) | 11.3% (inactive) and 50.5% (inactive) | 0% (inactive) | 92% (active) | 2.9% (inactive) and 96.3% (active) | -3% (inactive) | 86% (active) | 7.25% (inactive) and 97.8% (active) | 0% (inactive) | 97% (active) | 5.6% (inactive) and 97% (active) |
